What all share (experiment): NCI-60 one-dose screen, 48 h (100 = growth as untreated, 0 = no growth, -100 = all killed)
Holding throughout (settings): 10 µM unless noted

Test [1] has as its system HCT-15 colon.
Test [2] deals with HT29 colon.
In test [3] the test system is SNB-75 CNS.
The test system of test [4] is SNB-19 CNS.
In test [5] the test system is U251 CNS.
For test [6], the system named is PC-3 prostate.
In test [7] the test system is SK-MEL-5 melanoma.
Test [8] relates to UACC-62 melanoma.
The subject of test [9] is LOX IMVI melanoma.
In test [10] the test system is SK-MEL-28 melanoma.

SMILES strings stand for the structures. The panel holds about 83,000 compounds, 20% with a hit somewhere; the sample as a whole holds those more often.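 A percent growth of 40 corresponds to 60% growth inhibition; 0 means no net growth; -100 means all cells died. Active threshold: below 10.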 Values without a mark were called inactive. Activity calls are given as the source filed them.

With `C#C[C@]1(O)CC[C@H]2[C@@H]3CC=C4c5sc(-c6ccc(C)cc6)nc5CC[C@]4(C)[C@H]3CC[C@@]21C`, the growth in test [1] was -2.81% (active); in [2], 98%; in test [3], -8.57% (active); in test [4] it was 10.9%; in [5] it was 8.46% (active); in test [6], -19.9% (active). For the same compound, the growth is -75.7% (active) in [7], 2.15% (active) in test [8], -60.8% (active) in [9] and -57.2% (active) in [10].

As for `C=CC(=O)N1CC=C(c2cc3c(N[C@H](C)c4ccccc4)ncnc3[nH]2)CC1`, the growth in [1] was 82.6%; in test [2], 54%; in [3], -0.73% (active); in test [4], 91.9%; in [5] it was 94.6%; in [6], 82.7%. In addition, the growth in test [7] is 95.5%; in test [8], 85.5%; in test [9], 56.2%; in test [10], 104%.

Consider `Nn1c(N/N=C/c2nc3ccccc3s2)n[nH]c1=S`, for which the growth was 122% in [1]; 112% in test [2]; 51.5% in test [3]; 104% in test [4]; 113% in test [5]; 97.8% in test [6]. Also, the growth in [7] was 100%; in test [8], 92.1%; in test [9], 102%; in test [10], 114%.

With `O=C(NNc1nc2cc(F)ccc2n2c(CO)ccc12)c1cnccn1`, the growth in test [1] was 22.9%; in test [2], 22%; in test [3], 42.9%; in test [4], 21.8%; in [5], 16.5%; in test [6], 23.6%. Besides, the growth in test [7] was 6.38% (active); in test [8] it was -14.8% (active); in test [9], 1.5% (active); in [10] it was 25.1%.

Regarding `Cc1ccc(-c2nn(-c3ccccc3)cc2/C=C/C(=O)c2ccc(NC(=O)CCCCCCC(=O)NO)cc2)cc1`, the growth is 68% in test [1]; 61.4% in [2]; 102% in test [3]; 81.9% in [4]; 79.2% in [5]; 74.6% in [6]. Also, the growth in test [7] was 91.7%; in test [8], 53.3%; in test [9], 62.2%; in test [10] it was 89%.

As for `COc1cccc(/C=C(/C)c2ccc3cccc(OC)c3[o+]2)c1O`, the growth was 98% in test [1]; 114% in test [2]; 92.4% in [3]; 95.6% in test [4]; 108% in [5]; 87.3% in test [6]. The growth in [7] was 102%; in test [8], 80.3%; in test [9] it was 127%; in test [10], 98.9%.

For `O=C(NNc1nc2cc(F)ccc2n2c(CN3CCC(O)C3)ccc12)c1cnccn1` (stereo not given), the growth in test [1] was 25.7%; in [2], 23.8%; in test [3], 51.9%; in [4], 22.3%; in [5], 19.9%; in [6] it was 25.2%. In addition, the growth in test [7] was 4.28% (active); in test [8], 0.128% (active); in test [9], -0.788% (active); in test [10], 25.5%.

With `CC(C)(C)CC(C)(C)n1nnnc1C(Nc1nccs1)c1cc2cccc3ccc4cccc1c4c32` (stereo not given), the growth in [1] is 94.9%; in test [2], 104%; in [3], 91.5%; in test [4], 89.9%; in [5], 98.1%; in [6], 96.9%. Further, the growth in test [7] was 100%; in test [8], 68.4%; in test [9], 97%; in test [10] it was 101%.

With `C=C(C=O)[C@@H]1CC[C@]2(C)[C@H](C(=O)C=C3[C@H]4C[C@](C)(C(=O)OC)CC[C@]4(C)CC[C@]32C)[C@@]1(C)CCC#N`, the growth was -45.3% (active) in test [1]; -5.25% (active) in test [2]; 66.1% in test [3]; 30.7% in test [4]; 2.98% (active) in test [5]; 11.2% in [6]. Also, the growth in test [7] was -88% (active); in test [8], -19% (active); in test [9], -83.2% (active); in test [10], -38.3% (active).

`c1cc(-c2nc3ccc4[nH]ncc4c3c3c2CCCC3)[nH]n1`: the growth in test [1] was 34.8%; in test [2], 63.7%; in test [3] it was 60.3%; in test [4], 64.6%; in [5], 65.7%; in test [6] it was 57.1%. For the same compound, the growth in test [7] is 76.9%; in [8], 50.7%; in test [9], 58.4%; in test [10], 94.1%.

In the case of `COc1cc(-c2nn(C(C)(C)C)cc2-c2ccnc(NCCCNS(=O)(=O)c3ccccc3)n2)ccc1Cl`, the growth is 60.1% in test [1]; 70.3% in test [2]; 49.1% in test [3]; 97.2% in test [4]; 91.7% in test [5]; 54.8% in [6]. Also, the growth in [7] was 72.7%; in test [8] it was 78.4%; in [9], 62.7%; in test [10], 93%.

`CCOC(=O)C1=NNC(c2ccc(Cl)cc2)C1C(=O)N1C(=S)NC(=O)C1CC(C)C` (stereo not given): the growth was 105% in test [1]; 116% in test [2]; 100% in test [3]; 98.3% in [4]; 105% in test [5]; 96.8% in test [6]. Also, the growth in test [7] is 106%; in [8], 94.2%; in test [9], 103%; in test [10], 103%.

Turning to `CCn1c(SCC(=O)Nc2cccc(C(=O)/C=C/c3ccc(C)cc3)c2)nc2ccccc2c1=O`, the growth in test [1] was 49.2%; in test [2], 65.8%; in test [3] it was 93.3%; in test [4] it was 81.2%; in test [5], 80.1%; in test [6], 60.7%. Besides, the growth was 90% in test [7], 70.1% in test [8], 37.6% in test [9] and 95.8% in test [10].

As to `COCCNc1ccc2ncc(C#Cc3cncc(C(=O)Nc4ccc(CN5CCN(C)CC5)c(C(F)(F)F)c4)c3)n2n1`, the growth in test [1] is -22.7% (active); in test [2] it was -22.6% (active); in test [3] it was -71.5% (active); in [4] it was -12% (active); in [5] it was -38.2% (active); in test [6], -25.3% (active). Besides, the growth was -93.7% (active) in test [7], -62.4% (active) in test [8], -87.8% (active) in test [9] and -22.9% (active) in test [10].

Consider `O=C1[C@H]2Cc3c([nH]c4ccccc34)[C@@H](c3c(Cl)cccc3Cl)N2C(=O)CN1C1CCN(CC2CCCCC2)CC1`, for which the growth in test [1] is 29.5%; in test [2], 20.5%; in test [3] it was 100%; in [4] it was 94.6%; in test [5], 89.1%; in test [6] it was 63.5%. The growth in test [7] is 83.7%; in test [8], 94.3%; in [9], -59.9% (active); in test [10], 99.3%.

As for `Cc1ccc(CSc2nc(-c3ccc(Cl)cc3)c(C#N)c(N3CCNCC3)n2)cc1`, the growth in test [1] is 76.2%; in test [2], 58.4%; in [3], 68.5%; in test [4], 84.7%; in [5], 65.4%; in test [6] it was 63.5%. Also, the growth in test [7] is 74.2%; in test [8], 105%; in test [9] it was 52.1%; in [10], 102%.

Regarding `O=C(CN1CCN(c2cc(=O)n(-c3ccccc3)c3ccccc23)CC1)Nc1ccc(F)cc1`, the growth was 69.2% in test [1]; 81% in [2]; 77.2% in test [3]; 77.3% in test [4]; 80.2% in [5]; 64.6% in [6]. Moreover, the growth was 16.9% in test [7], 55.3% in test [8], 67.4% in test [9] and 86.2% in test [10].

Regarding `NC(N)=Nc1ccc(Oc2cccc(Nc3ccc(Br)c(C(F)(F)F)c3)c2)cc1`, the growth is 69.9% in test [1]; 11.5% in test [2]; 27.1% in test [3]; -15.9% (active) in test [4]; -78.9% (active) in test [5]; 1.98% (active) in [6]. Also, the growth in test [7] is 22.5%; in test [8], 7.23% (active); in [9] it was -97.1% (active); in [10], 58.3%.

With `COC(=O)/C=C/c1c(C2(C)NC(=O)c3ccccc3N2)c(=O)oc2ccc(Cl)cc12` (stereo not given), the growth was 91.4% in [1]; 96% in test [2]; 74% in [3]; 90.7% in test [4]; 88% in test [5]; 89.2% in test [6]. For the same compound, the growth in [7] was 91.4%; in [8] it was 75.4%; in test [9], 97%; in [10] it was 97.6%.

As to `Oc1cccc2ccc(-c3nnc(SCc4ccc(O)c5ncccc45)n3-c3ccccc3)nc12`, the growth in test [1] is 16.5%; in test [2], 81.3%; in test [3] it was 9.14% (active); in test [4] it was 9.4% (active); in [5], 8.21% (active); in test [6], 12.4%. For the same compound, the growth in [7] is -31.1% (active); in test [8], -4.13% (active); in test [9] it was 5.48% (active); in [10], 22%.

As to `Nc1ncc(-c2ccc3ncnc(N4CCc5cc(F)c(Cl)cc54)c3c2)cn1`, the growth in test [1] is 18.2%; in test [2], 24.1%; in [3] it was -32.2% (active); in test [4], 43%; in [5] it was 45%; in test [6] it was 10.5%. Also, the growth in test [7] was 29.2%; in test [8], 22.2%; in test [9] it was 9.68% (active); in test [10] it was 40.5%.

For the compound `COc1ccc(N2C(=O)c3cc(Cl)ccc3NC2SCc2ccccc2)cc1` (stereo not given), the growth in test [1] is 82%; in test [2], 84.1%; in [3], 94.9%; in test [4], 95.7%; in [5], 99.4%; in test [6], 84.8%. Further, the growth in test [7] is 102%; in [8], 70.3%; in [9], 94.8%; in test [10], 99.2%.

Source of the values: PubChem BioAssay (NCI).
